Screening results deposited in PubChem by National Center for Advancing Translational Sciences (NCATS).
A selection: hits, their analogues and other compounds. The true share with any hit is near 4.2%.
MCF10A rerep: induces DNA re-replication in MCF 10a normal breast cells; MCF 10A DNA re-replication, Hoechst nuclear intensity, 48 h; Potency, µM (highest dose often 46.1 µM), for inactives: at the top dose activity, positive = re-replication, hits mostly activators; 350,000 tested, 2.9% active; AID 624296; further: % of control where 0% means no effect; nearly all actives have a fitted effect of over 50% in size
Integrin act MD: integrin-mediated muscular dystrophy alleviation activation. alpha7betagal myoblasts, beta-gal FDG fluorescence, 48 h. Potency, µM (doses to about 38.3 µM), inactives show at the highest dose activation, most hits filed as activators. 350,000 tested, 0.064% active;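 further: 100% = response of the positive control SU9516; nearly all actives have a fitted effect of over 60% in size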
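Alpha7betagal+/- myoblasts (passage 13) were plated 16-24 hr, then exposed to compounds (1:260 dilution of DMSO stock) for 48 hours at 37C. After MPER lysis, β-galactosidase reporter activity was read as FDG fluorescence (ex 480/em 540) after 30 minutes.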
AT treatment: potential ataxia-telangiectasia treatments restoring KAP-1 phosphorylation. 320,000 tested, 0.19% active. F2112 A-T fibroblasts, KAP-1 phosphorylation AlphaLISA; neocarzinostatin DNA damage 30 min before lysis. Potency, µM (highest dose often 57.5 µM), inactives show top-dose activation, hits mostly activators; further: % of control where 0% means no effect; nearly all actives have a fitted effect of over 45% in size
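ATM-like activity read as KAP-1 phosphorylation via AlphaLISA donor/acceptor antibody pairs after lysis and 6 hr at 25C. Cells were ATM-null patient fibroblasts (F2112, hTERT), dosed 60 min, then exposed to the DSB inducer NCS for 30 min.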
SW480 rereplic: DNA re-replication induction in SW480 cells; 340,000 tested, 1.8% active; SW480 DNA re-replication, Hoechst DNA content imaging, 48 h; Potency, µM (doses to about 46.1 µM), inactives show at the highest dose re-replication activation, actives largely listed as activators; AID 624297; further: % of control where 0% means no effect; nearly all actives have a fitted effect of over 55% in size
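Per well, 250 cells were exposed to pinned compound for 48 hr. Nuclear DNA was visualised with Hoechst (40 min, 37 C) and total object intensity recorded by fluorescence scanning.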
Mito fusion act: blocks mitochondrial division or promotes mitochondrial fusion; S. cerevisiae fusion-defective mutant growth rescue, CellTiterGlo 48 h; Potency, µM (series often up to 46.1 µM), for inactives: at the highest dose growth rescue (activation), most hits filed as activators; 320,000 tested, 0.23% active; further: % of control where 0% means no effect; nearly all actives have a fitted effect of over 45% in size
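Yeast fusion mutant, YPEG (non-fermentable carbon), compound, 48 h at 37C non-permissive; CellTiterGlo added, 10 min RT, luminescence read. Rescued growth = division inhibition.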
* marks the source's active call; other numbers are inactive results; ? = inconclusive; / = no result given. The call rests on the fitted dose curve; in most records, active means well fitted activation curve with a large enough effect; inconclusive means small, poorly fitted or top-dose-only effect; inactive means no such curve, though single readings can be large or run the other way. Potency means the concentration at half of the fitted maximal effect.

SMILES | MCF10A rerep | Integrin act MD | AT treatment | SW480 rereplic | Mito fusion act
c1ccc2nc3c(cc2c1)CCCCC3 | ? | -20.8% | 27.3% | 18.4µM* | -4.3%
O=C(NCCCc1ccccc1)c1ccccc1O | 14.6µM* | -5.5% | / | ? | 6.7%
CC(Sc1nnnn1-c1ccccc1)C(=O)NC1CCCC1 (stereo not given) | 3.1% | -23.4% | -1.3% | -2.2% | -2.2%
O=C(/C=C/C(Cl)(Cl)Cl)Nc1ccc(Cl)cc1 | ? | -54.0% | / | ? | /
CC(C)(C)c1cnnn1-c1ccc(C(=O)CCl)cc1 | 16.4µM* | 10.7% | -8.3% | ? | -31.1%
O=C(Nc1ccccc1N1CCN(C(=O)c2ccc(Cl)cc2)CC1)c1ccc([N+](=O)[O-])o1 | ? | -67.1% | 2.4% | 16.4µM* | -8.1%
O=c1[nH]c(Nc2ccccc2)cc2ccccc12 | 13µM* | 9.0% | 11.0% | 19.1% | 3.5%
C=CC(=O)N1C/C(=C/c2ccc(F)cc2)C(=O)/C(=C\c2ccc(F)cc2)C1 | ? | -2.6% | / | 1.16µM* | /
Cc1ccc(CNC(=O)/C=C/c2ccc(S(=O)(=O)N3CCOCC3)cc2)cc1 | ? | -37.1% | -8.3% | 0.82µM* | -3.3%
NC(=O)C(CCc1nc2ccccc2[nH]1)NS(=O)(=O)c1ccccc1 (stereo not given) | / | 28.4% | / | / | /
O=C(C1=C(O)C(=O)N(c2nc3ccc(Cl)cc3s2)C1c1ccco1)c1ccco1 (stereo not given) | 13µM* | -9.4% | -12.4% | -0.9% | -0.1%
CSc1ncnc2c1ncn2CCCN(C)Cc1ccco1 | / | 10.6% | / | / | /
CC(CC(=O)Nc1ccc(C(N)=O)cc1)c1ccccc1 (stereo not given) | -2.5% | ? | 8.4% | 1.4% | -3.7%
COC(=O)c1cc(C#N)c(N2CCN(C)CC2)nc1C | 20.6µM* | -21.7% | 1.0% | -69.5% | -8.2%
Cc1ccc(S(=O)(=O)N2CCN(CCc3ccncc3)CC2)cc1 | ? | -18.0% | 0.0% | 3.2% | /
O=C(c1ccc(Cn2cc(Br)cn2)cc1)N1CCN(c2ccccc2)CC1 | 20.6µM* | 27.5% | 3.8% | 14.6µM* | -1.2%
CO/N=C\CC(=O)Nc1ccc(Cl)c(Cl)c1 | 16.4µM* | -5.1% | 0.3% | 18.4µM* | 1.8%
COc1ccc(-c2ccc(C#N)c(SCC(=O)OCc3ccccc3)n2)cc1OC | 9.2µM* | 19.6% | 6.4% | ? | 5.9%
CN1Cc2c(N3CCOCC3)nc3sc(C(=O)c4ccc(Br)cc4)c(N)c3c2CC1(C)C | 18.4µM* | -70.5% | 44.3% | ? | -33.3%
CC(C)C[C@H](NC(=O)c1[nH]cnc1C(=O)Nc1ccc(CNC(=O)OC(C)(C)C)cc1)C(=O)OC(C)(C)C | ? | -44.3% | 9.1% | 4.4% | 3.0%
NS(=O)(=O)c1ccc(NC(=O)/C=C/c2ccc3c(c2)OCO3)cc1 | 18.4µM* | -24.3% | 17.0% | 6.51µM* | -9.1%
Cc1cccc2cc3c(N)c(C(=O)N4CCOCC4)sc3nc12 | 4.11µM* | -27.0% | 5.3% | 3.55µM* | -3.9%
CCOC(=O)c1c2ccc(OCC(=O)NN)cc2n2ccccc12 | 16.4µM* | -18.3% | 22.2% | -10.6% | -4.4%
C=CCn1cc(/C=C/c2cc[n+](C)cc2)c2ccccc21 | ? | -56.4% | 2.0% | ? | -5.5%
CC(C)(C)/C(O)=C/c1nc2ccccc2[nH]c1=O | 11.9% | 16.6% | -2.8% | 5.2% | 8.8%
Cc1cccc(NC(=O)CN2C(=O)N/C(=C/c3ccc(-c4cccc(C(=O)O)c4C)o3)C2=O)c1 | 4.8% | -7.0% | 5.1% | -4.7% | 9.2%
O=c1oc(-c2ccc(O)c(O)c2)cc2cc(O)cc(O)c12 | -10.9% | 0.0% | 3.1% | 0.1% | /
Cc1ccc2nc(-c3ccc(NC(=O)CCS(=O)(=O)c4ccccc4)cc3)sc2c1 | 23.8% | 15.9% | 12.1% | ? | 0.5%
O=C(O)c1ccc2c(c1)C(=O)N([C@H](Cc1ccccc1)C(=O)O)C2=O | / | / | 9.9% | / | 1.6%
